Laboratory results as given in the supplement of paper PMC10933113.
Unmarked numbers belong to inactive results.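 How the source made its calls: active = curve rank above 3; inactive = curve rank 0.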

system: KeratinoSens (HaCaT ARE-luciferase) cells; test: Nrf2/ARE luciferase activation call in qHTS KeratinoSens assay (1 = active, 0 = inactive)

Row | SMILES | Nrf2/ARE luciferase activation call
1 | CCCCn1cc[n+](C)c1.O=S(=O)([N-]S(=O)(=O)C(F)(F)F)C(F)(F)F | not active ARE inducer (skin sensitizer alert)
2 | O=C(O)CC(O)(CC(=O)O)C(=O)O.Oc1cccc2cccnc12 | active ARE inducer (skin sensitizer alert)
3 | CCN(CC)CCc1c[nH]c2ccccc12.CCN(CC)CCc1c[nH]c2ccccc12.O=C(O)/C=C/C(=O)O | not active ARE inducer (skin sensitizer alert)
4 | CCCC[N+]1(C)CCCCC1.O=S(=O)([N-]S(=O)(=O)C(F)(F)F)C(F)(F)F | not active ARE inducer (skin sensitizer alert)
5 | CCCCCCCCCCCCCCCCCC(=O)[O-].OCC[NH+](CCO)CCO | active ARE inducer (skin sensitizer alert)
6 | CCn1cc[n+](C)c1C.O=S(=O)([N-]S(=O)(=O)C(F)(F)F)C(F)(F)F | not active ARE inducer (skin sensitizer alert)
7 | C[C@H]1[C@@H]2Cc3ccc(O)cc3[C@@]1(C)CCN2C.C[C@H]1[C@@H]2Cc3ccc(O)cc3[C@@]1(C)CCN2C.O=C(O)/C=C/C(=O)O | not active ARE inducer (skin sensitizer alert)
8 | CCN(C)C(=O)Oc1cccc([C@H](C)N(C)C)c1.O=C(O)[C@@H](O)[C@H](O)C(=O)O | not active ARE inducer (skin sensitizer alert)
9 | CC(=O)[O][Cr]([OH])[O]C(C)=O.CC(=O)[O][Cr]([OH])[O]C(C)=O.CC(=O)[O][Cr]([O]C(C)=O)[O]C(C)=O | not active ARE inducer (skin sensitizer alert)
10 | CCCC[N+](C)(C)C.O=S(=O)([N-]S(=O)(=O)C(F)(F)F)C(F)(F)F | not active ARE inducer (skin sensitizer alert)
11 | O=C(O)c1ccccc1O.OCCN(CCO)CCO | not active ARE inducer (skin sensitizer alert)
12 | CCCCCCn1cc[n+](C)c1.O=S(=O)([O-])C(F)(F)F | not active ARE inducer (skin sensitizer alert)
13 | CCCCCCCCCCCC(=O)O.OCCN(CCO)CCO | not active ARE inducer (skin sensitizer alert)
14 | CCC[N+]1(C)CCCCC1.O=S(=O)([N-]S(=O)(=O)C(F)(F)F)C(F)(F)F | not active ARE inducer (skin sensitizer alert)
15 | O=C(O)/C=C/C(=O)O.O=C(O)/C=C/C(=O)O.c1ccc(CN2CCNCC2)cc1 | not active ARE inducer (skin sensitizer alert)
16 | O=C(O)c1ccccc1O.Oc1cccc2cccnc12 | not active ARE inducer (skin sensitizer alert)
17 | C[C@H](CN1CCOCC1)C(C(=O)N1CCCC1)(c1ccccc1)c1ccccc1.O=C(O)[C@H](O)[C@@H](O)C(=O)O | not active ARE inducer (skin sensitizer alert)
18 | CC[N+]1(C)CCCC1.O=S(=O)([N-]S(=O)(=O)C(F)(F)F)C(F)(F)F | not active ARE inducer (skin sensitizer alert)
19 | CCC[N+]1(C)CCCC1.O=S(=O)([N-]S(=O)(=O)C(F)(F)F)C(F)(F)F | not active ARE inducer (skin sensitizer alert)
20 | CC[S+](C)CC.O=S(=O)([N-]S(=O)(=O)C(F)(F)F)C(F)(F)F | not active ARE inducer (skin sensitizer alert)
21 | C[N+](C)(C)CCO.O=S(=O)([N-]S(=O)(=O)C(F)(F)F)C(F)(F)F | not active ARE inducer (skin sensitizer alert)
22 | CC(C)=CCN1CC[C@@]2(C)c3cc(O)ccc3C[C@@H]1[C@@H]2C.O=C(O)CCC(=O)O | not active ARE inducer (skin sensitizer alert)
23 | CCC(COC(=O)c1cc(OC)c(OC)c(OC)c1)(c1ccccc1)N(C)C.O=C(O)/C=C\C(=O)O (stereo not drawn) | not active ARE inducer (skin sensitizer alert)
24 | CC[S+](CC)CC.O=S(=O)([N-]S(=O)(=O)C(F)(F)F)C(F)(F)F | not active ARE inducer (skin sensitizer alert)
25 | CCCCCCn1cc[n+](C)c1.O=S(=O)([N-]S(=O)(=O)C(F)(F)F)C(F)(F)F | not active ARE inducer (skin sensitizer alert)
26 | CCCC[N+]1(C)CCCC1.O=S(=O)([N-]S(=O)(=O)C(F)(F)F)C(F)(F)F | not active ARE inducer (skin sensitizer alert)
27 | CCCn1cc[n+](C)c1.O=S(=O)([N-]S(=O)(=O)C(F)(F)F)C(F)(F)F | not active ARE inducer (skin sensitizer alert)
28 | CCCCCCCCCCCCOS(=O)(=O)O.OCCN(CCO)CCO | not active ARE inducer (skin sensitizer alert)
